Experimental findings from PubChem BioAssay AID1347156 (National Center for Advancing Translational Sciences (NCATS), 2019) are described below.

Inconclusive results are not listed. Calls of active or inactive are those of the source. The call rests on the fitted dose curve; in most records, active means well fitted cell-killing curve with a large enough effect; inconclusive means small, poorly fitted or top-dose-only effect; inactive means flat fitted curve, though single readings scatter.
Potency means the concentration at half of the fitted maximal effect.

The nature of this experiment: DAPI mCherry counterscreen qHTS for Zika virus inhibitors. Further: nearly all actives have a fitted effect of over 55% in size. The note with it: Vero cells, DAPI nuclear count cytotoxicity, imaging 48-72 h, infected with Zika reporter virus, MOI 1; series mostly up to 32.6 µM. The essentials: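 Imaging read-out after fixation and Hoechst nuclear staining: percent infection from mCherry-positive cells (above 3 SD of negative controls) and nuclear counts. Setup: Vero cells pre-plated overnight, compound added, infected with ZIKV-mCherry (MOI 1), 48-72 hrs, 37 degrees C.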
Take `O=C(O)COc1ccc(-c2nccc3c2C(=O)N(Cc2cccc(C(F)(F)F)c2)CC(COc2ccc4cnccc4c2)O3)cc1` (stereo not drawn): the Potency entry was “inactive”.

Turning to `Cc1oc2c(cc(NS(=O)(=O)c3ccc(Cl)cc3)c3ccccc32)c1C(=O)OCc1ccccc1`, the Potency result was “inactive”.

Take `CC(C)=CCc1c2c(c3occ(-c4ccc(O)c(O)c4)c(=O)c3c1O)C=CC(C)(C)O2`: the Potency was 8.91 µM (active).

As to `CC(C)C[C@H](C(=O)O)c1cc(-c2ccc(C(F)(F)F)cc2)cc(-c2ccc(C(F)(F)F)cc2)c1`, the Potency was 11.2 µM (active).

For the compound `O=C1NC(=O)c2cc(Nc3ccccc3)c(Nc3ccccc3)cc21`, the Potency is 31.6 µM (active).

`CCCCc1nn2c(=O)cc(COC(=O)c3ccc(NC(=O)CCc4ccccc4)cc3)nc2s1`: the Potency entry is “inactive”.

As to `CCCCCCCC/C=C\CCCCCCCC(=O)NCCc1ccc(O)c(O)c1`, the Potency is 8.91 µM (active).

For `O=C(O)c1cc(O)c2cccc(O)c2c1O[C@@H]1O[C@H](CO)[C@@H](O)[C@H](O)[C@H]1O`, the Potency entry is “inactive”.

Turning to `O=S(=O)(Nc1ccc(O)c(Sc2nc3ccccc3s2)c1)c1cc(Cl)ccc1Cl`, the Potency was 35.5 µM (active).

For the compound `CCOC(=O)c1cccc(NC(=O)CSc2ncc3c(n2)-c2ccc(Cl)cc2N(Cc2ccccc2)S3(=O)=O)c1`, the Potency result was “inactive”.

For `COc1cc(C(=O)NS(=O)(=O)c2ccccc2C)ccc1Cc1cn(C)c2ccc(NC(=O)OC3CCCC3)cc12`, the Potency was 35.5 µM (active).

On to `O=C(O)c1ccccc1Nc1cccc(OCc2ccc3ccccc3n2)c1`, for which the Potency was 31.6 µM (active).

Regarding `CCOC(=O)c1ccc(N2C(=O)c3n[nH]c(-c4cccs4)c3C2c2ccc(C(C)(C)C)cc2)cc1` (stereo not drawn), the Potency was 10 µM (active).
